Reference: PubChem BioAssay AID686978 (National Center for Advancing Translational Sciences (NCATS), 2013)
Where “and” joins values, the source holds several entries; their conditions need not be identical. Equal entries are not always repeated. The campaign covered roughly 420,000 compounds. About 64,000 (15%) were called active. Another 27% or so got no clear call; they are omitted. Only a sample is shown. Unmarked numbers belong to inactive results. The call rests on the fitted dose curve; in most records, active means well fitted inhibition curve with a large enough effect; inconclusive means small, poorly fitted or top-dose-only effect; inactive means flat fitted curve, though single readings scatter.

Assay: qHTS for Inhibitors of human tyrosyl-DNA phosphodiesterase 1 (TDP1): qHTS in cells in absence of CPT; further: nearly all actives have a fitted effect of over 55% in size
Settings: DT40 Tdp1-/- hTDP1 cells, no CPT, ATP luminescence, 48 h; activity change, negative = growth inhibition: at 46.2 µM (top of the series)
In short: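 Compound effects on proliferation are scored in DT40 Tdp1-/-;hTDP1 cells in the absence of CPT. ATP levels (CellTiter-Glo luminescence) are recorded after a ≥48 hr, 37 °C incubation.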
On the % scale 0 is the no-effect control and ±100 the full control effect; potency means the concentration at half of the fitted maximal effect.

SMILES	activity change, negative = growth inhibition	Potency
COc1ccc(Cc2n[nH]c(=S)n2NC(=O)Nc2ccc(C)cc2)cc1	-0.57%	–
CCOc1ccc(-n2c(C)nc3c(cnn3-c3ccc(C)cc3)c2=O)cc1	–	5.8 µM (active)
COc1cccc2c1OCC1COc3c(c(=O)n(C)c(=O)n3C)C21 (configuration not stated)	2.66%	–
COc1cccc(OCCCN2CCCCCC2)c1	2.05%	–
COc1cccc(NC(=O)C(Sc2nnnn2C)c2ccccc2)c1 (configuration not stated)	10.7%	–
Oc1ccccc1/C=N/n1c(-c2cccs2)n[nH]c1=S	-9.3%	–
Cc1c(NC(=S)Nc2ccccc2)c(=O)n(-c2ccccc2)n1C	-4.02%	–
CCOC(=O)N1CCN(S(=O)(=O)N2CCCC(C(=O)NCCCN3CCC(C)CC3)C2)CC1 (configuration not stated)	21.8%	–
CCOC(=O)c1nc(Nc2ccc(C(=O)OC)cc2)c2ccccc2n1	–	8.2 µM (active) and 20.6 µM (active)
Cc1ccc(C)c(NC(=O)CCC(=O)NNC(=O)c2cccs2)c1	-1.86%	–
O=C(OCC(=O)N1CCCC1)c1ccco1	-7.97%	–
OC(c1cc(Cl)cc(Cl)c1)c1ncc(-c2ccccc2C(F)(F)F)[nH]1 (configuration not stated)	-29.3%	–
CCN(CC)CCCC(C)n1c2nc(=O)[nH]c(=O)c-2nc2cc(Cl)ccc21 (configuration not stated)	–	8.2 µM (active)
COc1ccc2oc(=O)c(C(=O)N3CCCC3)cc2c1	10.7%	–
O=C(/C=C/c1ccc(Cl)cc1)NCCCn1ccnc1	0.819%	–
CC(C)(C)OC(=O)N(Cc1ccco1)S(=O)(=O)c1ccccc1Br	3%	–
O=C(ON=C1CCN(S(=O)(=O)c2ccccc2)CC1)c1ccc(Cl)cc1	1.58%	–
O=C(Nc1ccc(Cl)cc1)C1c2cccc[n+]2CC(=O)N1Cc1ccc2c(c1)OCO2 (configuration not stated)	–	1.03 µM (active)
CC(C)(C)n1nnc(CCc2nnn(C(C)(C)C)n2)n1	-13.1%	–
CN1CCC(=NNC(=O)CN(c2cccc(Cl)c2)S(C)(=O)=O)CC1	-7.27%	–
CC(C)(C)c1csc(NC2=NS(=O)(=O)c3ccccc32)n1	-10.8%	–
CCN(CC)C(=O)CCC(=O)Nc1ccc(C(=O)OC)cc1	1.08%	–
CN(Cc1ccccc1)C(=O)CCNC(=O)Cn1cnc2ccccc2c1=O	-15.3%	–
O=C(c1csnn1)N1CCC[C@@]2(CCN(Cc3nccs3)C2)C1	4.1%	–
CCC(CO)Oc1cc(NC(=O)c2cccc(F)c2)c2ncn(C(C)C)c2c1 (configuration not stated)	-28.2%	–
CC1(C)CC(=O)C=C(NCCN2CCNCC2)C1	-10.8%	–
CC(C)C(=O)Nc1c(O)c2ccccc2[nH]c1=O	-18.3%	–
